Compound activity as filed in PubChem.
A selection: hits, their analogues and other compounds. The true share with any hit is near 6.2%.
HT1080 IDH1KD tx = kills HT-1080 cells with IDH1 knockdown; 2% of 360,000 active; Potency, µM (top dose mostly 46.1 µM), inactives show at the highest dose activity, negative = toxicity, usual class: cytotoxic; HT-1080 IDH1 knockdown viability, ATP luminescence, 48 h; AID 686971;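 further: 0% = DMSO wells and -100% = cell-free medium wells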
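Cytotoxicity counter-line: IDH1KD HT-1080, 48 h, CellTiter-Glo. Curves classed by r2, magnitude and activity.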
ATXN viability = viability counter-screen for ATXN expression inhibitors; S2 cells (HEK-293 line with an ATXN2-luciferase reporter) viability, CellTiter-Fluor protease fluorescence, 24 h; Potency, µM (series often up to 56.7 µM), hits mostly cytotoxic; 0.49% of 400,000 active; further: nearly all actives have a fitted effect of over 40% in size
KB-3-1 cytotox = kills parental KB-3-1 adenocarcinoma cells; KB-3-1 viability, CellTiter-Glo ATP luminescence, 72 h; Potency, µM (doses to about 46.1 µM), usual class: cytotoxic; 1.4% of 400,000 active; AID 1347075; further: on the % scale 0 is the no-effect control and ±100 the full control effect; nearly all actives have a fitted effect of over 60% in size
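Luminescent ATP read-out (CellTiter-Glo) measures survival of drug-naive KB-3-1 cells after 72 h compound exposure at 37 °C. Titration series was screened from lowest to highest concentration, with DMSO vehicle plates as background controls.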
HT1080NT lethal = kills 2HG-producing HT-1080-NT fibrosarcoma cells. HT-1080-NT fibrosarcoma viability, CellTiter-Glo ATP luminescence, 48 h. Potency, µM (doses to about 46.1 µM), for inactives: at the top dose activity, negative = less viability, hits mostly cytotoxic. 1.6% of 360,000 active;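 further: NT is the 2HG producing partner of a matched IDH1 knockdown line; 0% = DMSO-treated cells and -100% = media-only wells without cells; nearly all actives have a fitted effect of over 55% in size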
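Fibrosarcoma NT cells, 750 per well in 5% FBS RPMI, were exposed to compound for 48 hours. Viability: CellTiter-Glo luminescence.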
ATXN2 expr inh = inhibitors of ATXN2 expression. HEK-293 ATXN2-luciferase reporter, luminescence, 24 h. Potency, µM (top dose mostly 57 µM), for the others: top-dose activity change, negative = inhibition, usual class: inhibitors. 0.72% of 360,000 active; further: on the % scale 0 is the no-effect control and ±100 the full control effect; nearly all actives have a fitted effect of over 55% in size
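ATXN2-luciferase reporter cells (luciferase flanked by upstream and downstream ATXN2 gene portions) were treated 24 h at 37 °C with compounds at up to 57 uM. SteadyGlo luminescence gave expression; GF-AFC fluorescence gave viability.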
KB-V1 MDR tox = kills drug-selected multidrug resistant KB-V1 cells. KB-V1 MDR cells viability, CellTiter-Glo, 72 h. Potency, µM (titrated, usually from 46.1 µM), most hits filed as cytotoxic. 3.4% of 400,000 active. AID 1347076; further: on the % scale 0 is the no-effect control and ±100 the full control effect; nearly all actives have a fitted effect of over 60% in size
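Luminescent ATP read-out (CellTiter-Glo, 10 min) measures survival of drug-selected KB-V1 MDR cells after 72 h, 37 degrees C compound exposure. Medium: phenol-red-free DMEM, 10% FBS. Values from fitted concentration-response curves.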
* = called active by the depositor; i = inactive; ? = inconclusive; · = no result shown; [ ] = another dose, or the depositor's remark. The call rests on the fitted dose curve; in most records, active means well fitted curve in the direction sought with a large enough effect; inconclusive means small, poorly fitted or top-dose-only effect, or another doubt; inactive means no such curve, though single readings can be large; an effect the other way counts as inactive or inconclusive. Potency means the concentration at half of the fitted maximal effect.

SMILES | HT1080 IDH1KD tx | ATXN viability | KB-3-1 cytotox | HT1080NT lethal | ATXN2 expr inh | KB-V1 MDR tox
CCOc1cc(NS(C)(=O)=O)c(OCC)cc1NC(=O)c1cccs1 | 6% | ? | ? | 4% | -3% | 9.2µM*
Cc1ccc(SC(C)C(=O)Nc2ccc(S(=O)(=O)N3CCOCC3)cc2)cc1 (stereo unspecified) | 7% | i | i | 12% | -2% | 12µM*
O=C(CN1C(=O)C2(SCC(=O)N2c2cccc(F)c2)c2ccccc21)NCc1ccccc1Cl (stereo unspecified) | · | i | i | · | -3% | 6.5µM*
CC(C)(C)c1nnc2sc(SCC(=O)N3CCCCC3)nn2c1=O | 6% | i | i | 1% | 1% | i
Cc1ccsc1/C=N/Nc1nc(=O)[nH]nc1C | 21µM* | i | ? | 23µM* | ? | ?
Cc1cc(C)c(NC(=O)CSc2nc(C)cc(C)c2C#N)c(C)c1 | · | i | i | · | 4% | i
O=C(Cn1cnc2c(oc3ccccc32)c1=O)N1CCCc2ccccc21 | 0% | i | i | 1% | 10% | 4.1µM*
COc1ccc(-c2cn(-c3ccc(OC)cc3)c3[n+]2-c2ccccc2CC3)cc1 | ? | ? | 3.7µM* | 26µM* | ? | i
CC(C)N(C(=O)CSc1nnc(NC(=O)c2cccs2)s1)C(C)C | -14% | i | i | 1% | 1% | 23µM*
C=C(C)COc1ccc(-c2[nH]ncc2Oc2ccc(OC)cc2)c(O)c1 | ? | i | ? | ? | 5% | i
CC(C)N1CCN(c2ccc(OCC3COC(Cn4cncn4)(c4ccc(Cl)cc4Cl)O3)cc2)CC1 (stereo unspecified) | -1% | ? | ? | -2% | -20% | 1.2µM*
Cc1noc(C)c1COC(=O)c1cc(C)n(-c2ccccc2)c1C | -18% | i | ? | 5% | 48% | 7.3µM*
COc1ccc(OC)c(NC(=O)c2ccc(NC3=NC4CS(=O)(=O)CC4S3)cc2)c1 (stereo unspecified) | 7% | i | i | 12% | -7% | i
CC1(C)CCC(=O)c2ccccc21 | -6% | i | i | 1% | 3% | i
CCCCn1c(=O)nc2n(-c3ccc(Br)cc3)c3ccccc3cc-2c1=O | · | i | i | · | -4% | i
COc1ccccc1N1CCN(C(=O)c2cc(-c3cccs3)on2)CC1 | -5% | i | i | -3% | 5% | 18µM*
CCc1nnc(NC(=O)CSc2ccc(-c3nc4ccc(C)cc4[nH]3)cn2)s1 | 4% | ? | i | -1% | 15% | 7.3µM*
Nc1ncnc(Nc2ccc(Cl)cc2)n1 | · | i | · | · | · | ·
Cc1oc(-c2ccc(Cl)cc2)nc1CS(=O)CC(=O)NCCCN1CC(C)CC(C)C1 (stereo unspecified) | ? | i | i | 16µM* | -13% | i
COCCn1c(=S)[nH]c2cc(C(=O)N3CCN(Cc4ccc5c(c4)OCO5)CC3)ccc2c1=O | -10% | i | 4.1µM* | ? | -36% | 2.6µM*
Cc1cccc(N2CCN(C(=O)CC(NC(=O)c3ccccc3Cl)c3ccccc3)CC2)c1C (stereo unspecified) | -16% | i | i | -17% | ? | i
COc1cc(/C=C/c2ccc3cccc(O)c3n2)cc(OC)c1OC | 6.5µM* | ? | ? | 8.2µM* | 16µM* | ?
COc1ccc(-c2nc(C)c(CCNC(=O)c3c(F)cccc3F)s2)cc1 | · | ? | i | · | -5% | ?
CN(C)c1ccc(-c2noc(C3CC(=O)N(c4ccc5c(c4)OCCO5)C3)n2)cc1 (stereo unspecified) | · | i | ? | · | 1% | ?
CCOC(=O)C1=C(C)NC(=O)NC1c1ccc(-c2ccc(Cl)cc2)o1 (stereo unspecified) | ? | i | ? | -24% | ? | 21µM*
SMILES | HT1080 IDH1KD tx | ATXN viability | KB-3-1 cytotox | HT1080NT lethal | ATXN2 expr inh | KB-V1 MDR tox
O=C(Nc1cccc(C(F)(F)F)c1)C1CCCN(S(=O)(=O)c2cccc3nsnc23)C1 (stereo unspecified) | · | i | i | · | -12% | i
COCCCNC(=O)Cn1c(=O)n(-c2cccc(C)c2)c(=O)c2c3c(sc21)CN(C(C)=O)CC3 | · | i | i | · | 0% | i
O=c1c2cnn(-c3ccccc3)c2ncn1Cc1ccccc1 | -17% | i | i | -8% | -8% | 21µM*
CC1(C)C(N(O)C(=O)Nc2ccccc2)N(c2cccc(Cl)c2)C(=O)N1O (stereo unspecified) | -1% | i | i | -7% | -9% | i
CC1(Cc2ccc(F)cc2)C(=O)Nc2ccc(S(=O)(=O)NC3CCCCC3)cc21 (stereo unspecified) | 2% | ? | i | -25% | ? | i
c1ccc(COc2cccc(-c3cc4nc(NCc5cccs5)ccn4n3)c2)cc1 | 7.3µM* | i | ? | ? | -5% | ?
COC(=O)C1=CN(c2ccc(OC)cc2)C=C(C(=O)OC)C1c1ccc(C)c([N+](=O)[O-])c1 | -4% | i | ? | -8% | -3% | 3.3µM*
COc1ccc(O)c(/C=c2/sc3nc4cc(C)c(C)cc4n3c2=O)c1 | ? | i | ? | ? | -18% | 18µM*
OC[C@@H]1CN(Cc2ccc(-c3ccccc3)cc2)C[C@H](n2cnc3c(NCc4ccc(F)cc4)ncnc32)O1 | ? | ? | ? | 18µM* | ? | ?
CCN(CC)c1ccc(-n2c(C)c(C(C)=O)c(C(C)=O)c2C)cc1 | -6% | ? | ? | -8% | -16% | 18µM*
Cc1cc(Cl)ccc1NC(=O)CN1C(=O)COc2ccc(S(=O)(=O)Nc3ccccc3)cc21 | · | ? | i | · | -9% | i
C=CCCC(=O)NC1CCCc2c1cnn2-c1ccccc1F (stereo unspecified) | -8% | i | i | -7% | 0% | i
CCOc1ccc(NC(=O)CN(c2ccc([N+](=O)[O-])cc2)S(=O)(=O)c2ccccc2)cc1 | 8.2µM* | i | i | ? | 5% | 7.3µM*
CCOc1ccccc1Nc1nnc(SCC(=O)N2CCCC2)s1 | 2% | i | i | 0% | -1% | i
COc1ccc(CNCCc2ccc(Cl)cc2)cc1OCc1ccccc1 | ? | ? | ? | ? | -31%[11.3 µM] | i
CCOc1ccc(NS(=O)(=O)c2ccc(OCC)c3ncccc23)cc1 | 10µM* | i | ? | 11µM* | -6% | 13µM*
Cc1ccc(CN2C(=O)c3ccccc3C2c2nnnn2-c2ccc3c(c2)OCCO3)cc1 (stereo unspecified) | ? | ? | ? | -16% | -19% | i
COC(=O)[C@@]12C[C@@H](CC(=O)NCCCCc3ccccc3)C(=O)N(Cc3ccc4c(c3)OCO4)C1=CCC(C)(C)C2 | ? | · | ? | ? | · | 23µM*
CC(C)C(NS(C)(=O)=O)c1nnc2n1CCN(Cc1ccc(C#CC(C)(C)O)cc1)CC2 (stereo unspecified) | · | i | · | · | · | ·
CCC1C/C(=C\c2cc(OC)c(OC)cc2OC)C(=O)/C(=C/c2cc(OC)c(OC)cc2OC)C1 (stereo unspecified) | 21µM* | ? | ? | 13µM* | ? | i
